Compounds with a hit are over-represented: about 3.4% of the library has one in this group of screens.
HGIII-sPLA2 inh = Blocks human group III sPLA2 activity. 370,000 tested, 0.56% active. Q9NZ20. inhibition, % at 12.2 µM. QFRET BODIPY PC-A2 liposome hydrolysis, fluorescence;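 active = inhibition above mean plus 3 SD of compounds lying within the high and low control bounds, cut at about 19% in these data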
ADAM10 inh = ADAM10 inhibition, QFRET primary screen. O14672. recombinant ADAM10, EDANS/DABCYL FRET peptide cleavage, 3 h. inhibition, % at 7 µM. 370,000 tested, 0.62% active. AID 720582;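 active = inhibition above a per-campaign cutoff equal to the mean of compounds falling between control-based bounds plus 3 SD, cut at about 20% in these data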
proKLK7 act = activators of human kallikrein-7 zymogen; P49862; purified proKLK7, EDANS-DABCYL substrate fluorescence; 100% is mature enzyme control, 0% vehicle; activation, % at 7 µM; 370,000 tested, 0.9% active;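 active = activation above the mean of all tested compounds plus 3 SD, computed per campaign excluding outliers beyond control limits, cut at about 13% in these data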
PLCg1 inh = blocks human PLC-gamma1 enzyme activity. P19174. purified PLC-gamma1, fluorogenic substrate, fluorescence. inhibition, % at 12.2 µM. 370,000 tested, 0.84% active; in the data active = inhibition above about 9.5%
ADAM17 inh = inhibitors of human ADAM17. 370,000 tested, 0.83% active. AID 720648. inhibition, % at 6.95 µM. P78536. recombinant ADAM17, EDANS/DABCYL FRET peptide cleavage;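 active = inhibition above the mean of compounds lying between control limits plus 3 SD, set per campaign, cut at about 8.5% in these data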
Target sequence (P78536 215-824 limits assumed): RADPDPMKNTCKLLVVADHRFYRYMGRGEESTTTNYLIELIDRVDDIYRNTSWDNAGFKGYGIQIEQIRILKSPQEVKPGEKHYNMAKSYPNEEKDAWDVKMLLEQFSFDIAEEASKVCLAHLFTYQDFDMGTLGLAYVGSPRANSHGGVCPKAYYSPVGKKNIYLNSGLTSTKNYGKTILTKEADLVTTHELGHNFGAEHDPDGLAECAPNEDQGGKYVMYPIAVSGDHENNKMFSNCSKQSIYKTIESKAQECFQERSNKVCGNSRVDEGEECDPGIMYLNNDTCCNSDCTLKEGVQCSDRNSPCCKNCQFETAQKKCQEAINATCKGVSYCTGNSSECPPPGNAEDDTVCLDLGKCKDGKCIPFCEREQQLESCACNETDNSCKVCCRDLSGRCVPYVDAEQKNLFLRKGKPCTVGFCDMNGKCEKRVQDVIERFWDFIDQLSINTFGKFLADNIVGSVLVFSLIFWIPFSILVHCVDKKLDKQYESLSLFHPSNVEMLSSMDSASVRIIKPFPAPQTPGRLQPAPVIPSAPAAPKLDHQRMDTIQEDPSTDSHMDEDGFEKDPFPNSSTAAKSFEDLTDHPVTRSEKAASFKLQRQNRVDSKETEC
PLCb3 inh = inhibitors of human phospholipase C beta3 | Q01970 | Purified PLC-beta3, fluorogenic substrate, fluorescence | inhibition, % at 12.2 µM | 370,000 tested, 0.18% active; in the data active = inhibition above about 11%
hGIII sPLA2 conf = human GIII-sPLA2 inhibition, confirmation; recombinant hGIII-sPLA2, BODIPY PC-A2 QFRET fluorescence; shares compounds with HGIII-sPLA2 inh; inhibition, % at 12.2 µM; 2,000 tested, 34% active;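 active = mean inhibition across triplicates above the hit cutoff set in the earlier primary screen, cut at about 19% in these data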
BODIPY interf = 535nm fluorescence interference, HGIII-sPLA2 counter-screen | shares compounds with HGIII-sPLA2 inh | BODIPY FL product fluorescence interference, QFRET | inhibition, % at 12.2 µM | 2,000 tested, 8.5% active;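 active = average inhibition above the solvent-only control mean plus 3 SD, cut at about 6% in these data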
Of the large screens only hits and unclear results are named; the others gave an inactive call (follow-up assays come after a bar, where shown).

Cc1ccc(NC(=O)Nn2cnnc2)cc1	none
O=C(NCc1ccc(F)cc1)C1CCCN1S(=O)(=O)c1ccccc1C(F)(F)F (centres undefined)	none
Cc1ccc(-c2nc(C3CCCN(S(=O)(=O)c4ccc(C)c(C)c4)C3)no2)cc1 (centres undefined)	none
Cc1c(Cl)ccc2sc(NC(=O)CN3C(=O)c4ccccc4C3=O)nc12	HGIII-sPLA2 inh 19.5 | hGIII sPLA2 conf inactive | BODIPY interf inactive
O=C1Nc2ccc(Br)cc2/C1=C/C(=O)c1ccc2c(c1)OCO2	HGIII-sPLA2 inh 25.6 | hGIII sPLA2 conf 42.2 | BODIPY interf 14.4
CCCOc1ccccc1C1NC(=O)NC(C)=C1C(=O)OCCOC (centres undefined)	HGIII-sPLA2 inh 21 | hGIII sPLA2 conf inactive | BODIPY interf inactive
CCCC(=O)NC(c1ccccc1Cl)c1ccc2cccnc2c1O (centres undefined)	HGIII-sPLA2 inh 30.5 | hGIII sPLA2 conf 26.1 | BODIPY interf inactive
CC(=O)c1ccc(S(=O)(=O)NCCc2cn3ccc(C)cc3n2)cc1	none
Cc1c(-n2cc(C(=O)O)c(=O)c3cc(F)c(N4CCCC4)c(F)c32)c(=O)n(-c2ccccc2)n1C	none
O=C(Nc1ccc(Cl)cc1)OC[C@@H]1CSCCS(=O)(=O)N1	none
Cc1ccc2c(c1)c1c3n2CCN(CC#N)C3CCC1 (centres undefined)	HGIII-sPLA2 inh 22 | hGIII sPLA2 conf inactive | BODIPY interf inactive
CN(c1ccc(OCC(=O)OCC(=O)Nc2ccccc2)cc1)S(=O)(=O)c1cccs1	none
COc1ccc2c(-c3ccccc3)cc(SCC(N)=O)nc2c1	HGIII-sPLA2 inh 20 | hGIII sPLA2 conf inactive | BODIPY interf inactive
O=C(Cc1ccc(Cl)cc1)c1c[nH]c(C(=O)NCCCN2CCOCC2)c1	none
O=C1c2ccccc2CN1CCSC(=S)N1CCOCC1	HGIII-sPLA2 inh 21 | hGIII sPLA2 conf inactive | BODIPY interf inactive
CCc1cc2c3c(c1)C(C)CC(C)(C)N3C(=O)C2=O (centres undefined)	HGIII-sPLA2 inh 27.0 | hGIII sPLA2 conf inactive | BODIPY interf inactive
COc1cc(OC)nc(NC(=O)C(C)C)n1	HGIII-sPLA2 inh 19.7 | hGIII sPLA2 conf inactive | BODIPY interf inactive
O=C(NCc1ccco1)c1cccc(-c2ccc3nccn3c2)c1	none
COc1ccccc1CC1(C)C(=O)Nc2ccc(S(=O)(=O)NC3CCCCC3)cc21 (centres undefined)	none
COC(=O)c1c(NC(=S)Nc2cc(OC)c(Cl)cc2OC)sc2c1CCCCC2	HGIII-sPLA2 inh 25 | hGIII sPLA2 conf 26 | BODIPY interf 11
Cc1ccc(S(=O)(=O)Nc2ccc(N(C)C)cc2)cc1	none
CC(=O)c1ccc(N(CC(=O)NC2CCCC2)C(=O)CNC(=O)c2cccs2)cc1	none
Cc1ccc(C)c(NC(=S)N2C3CCCC2CC(NC(=O)C2CC2)C3)c1 (centres undefined)	HGIII-sPLA2 inh 21.3 | hGIII sPLA2 conf inactive | BODIPY interf inactive
COc1cc(C)c2sc3ccccc3c(=O)c2c1NCCN(C)C	HGIII-sPLA2 inh 20 | hGIII sPLA2 conf inactive | BODIPY interf inactive
CC(=O)C1=C(C)Nc2ncnn2C1c1ccc(F)cc1 (centres undefined)	HGIII-sPLA2 inh 22 | hGIII sPLA2 conf inactive | BODIPY interf inactive
CC(NC(=O)CN1CCOCC1)c1ccc(F)cc1 (centres undefined)	HGIII-sPLA2 inh 20.6 | hGIII sPLA2 conf inactive | BODIPY interf inactive
O=C(O)C(C/C(=N/O)c1ccc(Br)cc1)P(=O)(c1ccccc1)c1ccccc1 (centres undefined)	HGIII-sPLA2 inh 21 | hGIII sPLA2 conf inactive | BODIPY interf inactive
Cn1c(CBr)c(C(=O)c2ccc([N+](=O)[O-])cc2)c(=O)n(C)c1=O	HGIII-sPLA2 inh 22 | hGIII sPLA2 conf inactive | BODIPY interf inactive
COC(=O)C1=C(C)N(Cc2ccccc2C(F)(F)F)C(=NCc2ccccc2)NC1c1ccc(F)cc1 (centres undefined)	none
O=C(NC(=S)Nn1cnnc1)c1ccccc1Br	none
COc1ccccc1CNC(=S)NCc1ccc(F)cc1	none
Cc1occc1C(=O)N/N=C/c1c(O)ccc2ccccc12	HGIII-sPLA2 inh 22.7 | hGIII sPLA2 conf inactive | BODIPY interf inactive
CSC(=Cc1ccc(C(=O)c2ccc(C)cc2)n1C)S(C)=O (centres undefined)	none
O=C1/C(=C/c2ccc([N+](=O)[O-])cc2)CCC1C1CCCC1 (centres undefined)	none
CN(C)N1C(N)=C(C#N)C(c2cccc([N+](=O)[O-])c2)C2=C1CC(C)(C)CC2=O (centres undefined)	HGIII-sPLA2 inh 20 | hGIII sPLA2 conf inactive | BODIPY interf inactive
CCOC(=O)C(=O)Nc1ccc([N+](=O)[O-])cc1OC	HGIII-sPLA2 inh 23.4 | hGIII sPLA2 conf inactive | BODIPY interf inactive
COc1cccc(-c2nnc(SC(C(=O)c3c[nH]c4ccccc34)c3ccccc3)n2C)c1 (centres undefined)	none
Cc1ccc(NNC(=O)c2ccc(Cl)cc2)nn1	HGIII-sPLA2 inh 47.3 | hGIII sPLA2 conf 72.9 | BODIPY interf 74.2
CC(=O)c1c(C)[nH]c(-c2ccccc2)c1C	HGIII-sPLA2 inh 28 | hGIII sPLA2 conf inactive | BODIPY interf inactive
COc1ccc(C)cc1N(C(=O)c1snc(C(N)=O)c1N)C(C(=O)NC1CCCCC1)c1ccc(C)o1 (centres undefined)	none
COc1ccc(N2CCN(CC(O)COc3ccc4c(c3)CCC4)CC2)cc1 (centres undefined)	none
CC(Oc1ccc2ccc(=O)oc2c1)C(=O)N1CCOCC1 (centres undefined)	none
Cc1cc(C)nc(NS(=O)(=O)c2ccc(N/C=C\C(=O)c3ccc(Cl)cc3)cc2)n1	none
CCCCc1cc(=O)oc2cc(OCC(=O)N(CC)CC)c(Cl)cc12	none
O=C(C[C@H]1CC[C@@H]2[C@H](COC[C@@H](O)CN2C(=O)C2CC2)O1)NCc1ccccc1Cl	none
O=C(NNC(=S)NC1CC2C=CC1C2)c1cccnc1 (centres undefined)	HGIII-sPLA2 inh 22 | hGIII sPLA2 conf 21 | BODIPY interf inactive
Cc1cccc(-n2c(C)c(-c3ccccc3)[nH]c2=S)c1	HGIII-sPLA2 inh 29 | hGIII sPLA2 conf 33 | BODIPY interf inactive
COc1ccc(-n2c(SCC(=O)NNC(=S)Nc3ccc(C)cc3)nnc2-c2ccccc2)cc1	HGIII-sPLA2 inh 31.0 | hGIII sPLA2 conf inactive | BODIPY interf inactive
COc1cc(CNc2ccc3[nH]c(=O)[nH]c3c2)ccc1OCc1ccccc1F	HGIII-sPLA2 inh 23.6 | hGIII sPLA2 conf 24.1 | BODIPY interf inactive
O=C(c1ccccc1)C12COc3ccccc3C1ON=C2c1ccccc1 (centres undefined)	none
CCCCN(CC)S(=O)(=O)c1ccc(C(=O)N=c2sc3cc(NC(C)=O)ccc3n2C)cc1	HGIII-sPLA2 inh 20 | hGIII sPLA2 conf inactive | BODIPY interf inactive
CCOc1ccc(CSC(=N)N)cc1Cl	HGIII-sPLA2 inh 25.9 | hGIII sPLA2 conf inactive | BODIPY interf inactive
CCCOC(=O)CCCCC1SCC(NC(=O)OC)C1NC(=O)OC (centres undefined)	HGIII-sPLA2 inh 20 | hGIII sPLA2 conf inactive | BODIPY interf inactive

Screens as filed in PubChem BioAssay.
